Screening data from PubChem.
Rows were chosen to be rich in hits. Some 3.6% of all compounds tested hit in one or more screens of this group.
Smad3 inh: Smad3/FoxH1 peptide binding inhibitors, primary screen, biochemical, TR-FRET. TR-FRET Smad3/Dy647-FoxH1 peptide binding, europium anti-His. inhibition, % at 25 µM. 0.29% of 88,000 active;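 active means compounds that reduce the energy-transfer binding signal between the protein and its labelled peptide by more than half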;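 further: 0% = Smad3 plus labelled peptide maximal FRET and 100% = peptide-only background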
Calb biofilm kill: clotrimazole potentiators killing Candida biofilms, primary screen, with clotrimazole, Alamar Blue; C. albicans biofilm + clotrimazole; inhibition, % at 6 µM; 0.14% of 85,000 active; AID 834, 2007;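 active means inhibition above 20%; inactive means inhibition below 20%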;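 further: preformed 24 hr biofilms exposed to compound for 48 hr; 0% = biofilm without compound and 100% = blank killed by clotrimazole plus chlorhexidine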
ERa coact inh: ERα–SRC-1 coactivator interaction inhibitors, primary screen, biochemical, TR-FRET, ERα LBD, estradiol-bound; Estrogen receptor (Homo sapiens), P03372; TR-FRET ER-alpha LBD / SRC-1 peptide; inhibition, % at 25.6 µM; 1.7% of 86,000 active; in the data active means inhibition above about 50%;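 further: 0% = receptor plus peptide control and 100% = peptide only without receptor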
ERa coact pot: enhancers of ERα–SRC-1 coactivator binding, primary screen, biochemical, TR-FRET, ERα LBD, low estradiol | TR-FRET ERalpha-LBD/SRC-Cy5 coactivator binding, 2 h; 100 = basal binding, no effect | 1.3% of 86,000 active | coactivator binding (% of control), % at 25.6 µM | Estrogen receptor (Homo sapiens), P03372; in the data active means activity above about 200%;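 further: binding measured in presence of low estradiol as agonist stimulus; 0% = peptide alone without receptor and 100% = receptor with peptide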
ERb coact inh: inhibitors of ERβ-SRC1 coactivator interaction, primary screen, biochemical, TR-FRET, ERβ LBD, SRC-1 peptide | AID 633, 2007 | TR-FRET ER-beta LBD / SRC1-Cy5 peptide binding; receptor agonist-loaded with 1 µM estradiol | Estrogen receptor beta (Homo sapiens), Q92731 | inhibition, % at 25.6 µM | 1.3% of 86,000 active;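 active means compounds whose percent inhibition of the receptor-coactivator binding signal exceeds about 50% in the single-dose screen, limit read from the data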;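 further: 0% = receptor plus peptide wells without compound and 100% = peptide-only wells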
Target sequence (Q92731 whole entry, looked up, the tested form may be a part): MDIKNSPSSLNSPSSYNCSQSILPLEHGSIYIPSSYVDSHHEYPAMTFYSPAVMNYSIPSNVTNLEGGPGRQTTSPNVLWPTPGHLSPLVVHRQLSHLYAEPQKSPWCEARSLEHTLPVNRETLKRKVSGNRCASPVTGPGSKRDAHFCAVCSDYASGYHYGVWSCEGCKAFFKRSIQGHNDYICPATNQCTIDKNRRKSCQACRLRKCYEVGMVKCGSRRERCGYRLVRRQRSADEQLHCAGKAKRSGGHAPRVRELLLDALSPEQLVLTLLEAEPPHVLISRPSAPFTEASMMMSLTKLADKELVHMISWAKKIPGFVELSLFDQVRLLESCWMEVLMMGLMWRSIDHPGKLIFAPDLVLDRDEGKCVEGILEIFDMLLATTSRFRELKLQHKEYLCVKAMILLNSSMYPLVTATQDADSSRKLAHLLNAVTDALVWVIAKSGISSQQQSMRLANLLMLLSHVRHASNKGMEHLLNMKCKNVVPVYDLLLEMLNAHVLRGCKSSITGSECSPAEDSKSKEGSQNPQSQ
The depositor's hits bear a star; i = inactive; . = no result given; [ ] = another dose, or the depositor's remark.

SMILES | Smad3 inh | Calb biofilm kill | ERa coact inh | ERa coact pot | ERb coact inh
COc1cc(NC(=O)c2noc3c2CCC3)c(OC)cc1Cl | -5 | -3 | 88*[fluorescence artefact?] | 25 | 86*[fluorescence artefact?]
COC(=O)c1cc2sc(Cl)cc2n1CC(=O)NCCC(C)C | i | 9 | -4 | 226*[fluorescence artefact?] | 0
Cn1nc([N+](=O)[O-])c2c(-c3nc4ccccc4s3)c(N)n(C3CCCCC3)c2c1=O | 12 | 6 | 93* | 4 | 65*
O=C(NCc1ccccc1F)C1CCCN1C(=O)NCc1ccccc1 (centres undefined) | -5 | 7 | -4 | 131 | -6
Cc1ccc(C2NC(=O)c3c(sc4c3CCN(C)C4)N2)o1 (centres undefined) | -3 | 4 | -14 | 87 | 21
Cc1cc(NC(=O)C2C3C(=O)N(CCC(C)C)C(C(=O)NCc4ccccc4)C34C=CC2(C)O4)no1 (centres undefined) | -2 | 6 | 5 | 78 | -6
Cc1ccccc1Cn1c(=O)c2c(nc3n2CCN3Cc2ccco2)n(C)c1=O | 5 | 6 | 3 | 94 | -4
[N-]=[N+]=NC[C@@H]1O[C@H](n2cnc3c(N)ncnc32)[C@@H]2O[C@@H]21 | 3 | . | . | . | .
COc1ccc(CNS(=O)(=O)c2ccc(S(=O)(=O)N3CCCCC3)cc2)cc1 | 4 | 6 | -4 | 98 | -10
CC1Cc2nc(SCC(=O)Nc3nc4ccccc4s3)n(C)c(=O)c2S1 (centres undefined) | -2 | 5 | -1 | 113 | 2
COC(=O)CSc1nnc(CNC(=O)Cc2ccccc2)n1-c1ccccc1OC | -11 | 1 | 7 | 116 | 1
CCC(=O)Nc1c(C#N)c2nc3ccccc3nc2n1-c1ccccc1C | -5 | 2 | 7 | 124 | 18
Cc1ccc(C(C(=O)NC(C)(C)C)N(Cc2ccco2)C(=O)CCC(=O)Nc2nccs2)cc1 (centres undefined) | 1 | 5 | -8 | 99 | -7
CC(C)Oc1ccc(C(=O)CCN2CCCCC2)cc1 | 10 | 9 | 7 | 92 | 8
N#Cc1sc2nc(-c3ccccc3)cc(-c3ccco3)c2c1N | 20 | 8 | 89*[fluorescence artefact?] | 14 | 76*[fluorescence artefact?]
CC(C)(C)OC(=O)[C@H]([C@@H]1N[C@@H](C(=O)O)C(C)(C)S1)N1C(=O)c2ccccc2C1=O | -7 | . | . | . | .
COc1cc2c(C#N)c(N3CCOCC3)nc(N)c2c(N)n1 | 5 | 9 | 1 | 95 | 75*[fluorescence artefact?]
N#CC[N+]1(Cc2ccccn2)CCCC1 | 1 | . | . | . | .
Cc1ccc(CC2CC(=O)N(c3cc(C)on3)C2=O)cc1 (centres undefined) | 1 | 1 | -10 | 201*[fluorescence artefact?] | -15
NCCSS(=O)(=O)CCN | 62* | . | . | . | .
Cc1cc(NC(=O)COC(=O)c2cc(S(=O)(=O)N3CCOCC3)ccc2N2CCCCC2)no1 | -6 | 4 | -1 | 105 | -6
COc1ccc(-c2cc(C(=O)Nc3cccc(C(C)=O)c3)no2)cc1 | -1 | -2 | 16 | 228*[fluorescence artefact?] | 10
NC(N)=NC(N)=Nc1ccccc1 (tested in a mixture with another compound) | 60* | . | . | . | .
O=C(O)C(Cc1c[nH]c2ccccc12)NS(=O)(=O)c1cccc2nsnc12 (centres undefined) | -7 | -2 | 6 | 104 | 15
Cc1cc(NC(=O)CSc2nc3ccccc3c(=O)n2Cc2ccc(F)cc2)no1 | 20 | 5 | 44 | 232*[fluorescence artefact?] | 50*[fluorescence artefact?]
SMILES | Smad3 inh | Calb biofilm kill | ERa coact inh | ERa coact pot | ERb coact inh
CCN1CCc2c(sc(N)c2C#N)C1 | 15 | 1 | 65*[fluorescence artefact?] | 26 | 77*[fluorescence artefact?]
Cc1cc(S(=O)(=O)Nc2cc(C)c(O)c(C)c2)c(C)s1 | 0 | 4 | -17 | 107 | 0
COc1ccc(Cc2nnc(-c3cccc(C)c3)o2)cc1OC | 0 | 24* | -3 | 93 | -12
C[C@H](CCC(=O)O)[C@@H]1CC[C@@H]2[C@H]3CC[C@@H]4C[C@H](O)CC[C@@]4(C)[C@@H]3CC[C@]21C | 5 | . | . | . | .
C=CCn1cnc2c(c1=O)c1nc3ccccc3nc1n2-c1ccc(Cl)cc1 | 0 | 11 | 14 | 99 | 13
COc1cc(/C=C2/C(=N)N3C=CSC3=NC2=O)ccc1OCCCOc1ccccc1C | 1 | 1 | 71* | 68 | 72*[fluorescence artefact?]
CSc1ccc(Cl)c(C(=O)OCC(=O)NCc2ccco2)c1 | -3 | 6 | 52*[fluorescence artefact?] | 142 | 47
Cc1c(C(=O)NCCCN2CCCC2=O)oc2ccc(S(=O)(=O)N3CCOCC3)cc12 | -14 | -2 | -1 | 123 | -9
O=c1[nH]c2cc3c(cc2cc1C(c1nnnn1Cc1ccccc1)N1CCCCCC1)OCCO3 (centres undefined) | 16 | 5 | 31 | 246*[fluorescence artefact?] | 44
Cc1cccc(NC(c2ccc(O)cc2)c2ccc3ccc(C)nc3c2O)n1 (centres undefined) | 19 | 1 | 49 | 320*[fluorescence artefact?] | 50
Cc1c(NC(=O)c2ccc3c(c2)OCO3)cccc1-c1nc2ccccc2o1 | 10 | 3 | -3 | 126 | -2
O=C1Nc2ccccc2C12OCCS2 (centres undefined) | 0 | 6 | -5 | 96 | 54*
CC(=O)NC1=NN(C(C)=O)C(C)(CS(=O)(=O)c2ccc3ccccc3c2)S1 (centres undefined) | -1 | 8 | -2 | 84 | -5
Cc1ccc(-n2c(-c3ccccc3)n[nH]c2=S)cc1 | 4 | -4 | -5 | 73 | 0
O=C(C(Cc1ccccc1)n1cccc1)N1CCCCC1 (centres undefined) | 11 | -19 | -2 | 116 | -4
O=C(Nc1cccc(-c2cnc3ccccc3n2)c1)c1cccc(NC(=O)c2ccco2)c1 | 10 | 2 | 59* | 244*[fluorescence artefact?] | 35
Cc1occc1C(=O)Nc1cccc2ccccc12 | 5 | 12 | -3 | 96 | -6
O=C(c1ccco1)N1CCN(c2nnc(-c3ccccc3)c3ccccc23)CC1 | 23 | 9 | 4 | 85 | -5
O=C(CSc1nnc(-c2cccnc2)o1)Nc1ccccn1 | 11 | 5 | -30 | 97 | -13
CCc1ccc(Nc2nc(N)nc(CSc3nnnn3-c3ccccc3)n2)cc1 | 20 | 3 | 41 | 312* | 41
CSc1nc(N)c(C#N)c(-c2ccc(Cl)cc2)c1C#N | -10 | 2 | 42 | 255*[fluorescence artefact?] | 34
COc1ccccc1-c1nc(-c2ccc(Br)cc2)no1 | 3 | 6 | 16 | 138 | 5
O=C1CC(C(=O)N2CCOCC2)C2(CCCC2)O1 (centres undefined) | 2 | 4 | -2 | 94 | -2
CCOC(=O)N1CCN(C(=O)CSc2nc3c(cnn3-c3ccc(Cl)cc3)c(=O)[nH]2)CC1 | 7 | 20* | -3 | 128 | -6
CS(=O)(=O)N(CCc1ccccc1)CC(=O)NCc1ccccn1 | -5 | -1 | -2 | 102 | -1
